± gives the uncertainty stated by the source.
Tested on: FLX1
Experiment: cell viability z-score within plate (CellTiter-Glo), mean of 3 biological replicates; higher = higher viability relative to plate (less growth inhibition)
Details: 2 µM; time (hr): 120
Description: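 FLX1 fibrolamellar carcinoma cells (DNAJB1-PRKACA fusion), 600 cells/well in 384-well plates, treated with a Selleck kinase inhibitor library (L1200) at 2 uM for 5 days (120 hr); viability by CellTiter-Glo. A z-score was computed within each plate and averaged over three biological replicates.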

SMILES	cell viability z-score within plate
CCOc1cc2ncc(C#N)c(Nc3ccc(F)c(Cl)c3)c2cc1NC(=O)/C=C/CN(C)C [Pelitinib (EKB-569)]	-1.38 ± 0.64
Fc1cc(-c2cccc3ncc(-c4cnn(C5CCNCC5)c4)nc23)cc(F)c1CN1CCOCC1	-1.08 ± 1.1
COc1cc2ncnc(Nc3cccc(Cl)c3)c2cc1OC [AG-1478 (Tyrphostin AG-1478)]	-0.29 ± 0.52
Cc1cc(Nc2nc(N[C@@H](C)c3ccc(F)cc3)c(C#N)cc2F)n[nH]1	0.513 ± 0.61
CN1CCC(COc2cnc(-c3cccc(Cn4nc(-c5cccc(C#N)c5)ccc4=O)c3)nc2)CC1	-0.645 ± 0.46
COc1ccc(-c2nc(N3CCOCC3)c3sc(CN(C)c4ncc(C(=O)NO)cn4)cc3n2)cn1	-0.258 ± 0.92
NC(=O)Nc1cc(-c2cccc(F)c2)sc1C(=O)N[C@H]1CCCNC1	0.408 ± 0.47
CCN1/C(=C/C(C)=O)Sc2ccc(OC)cc21	-1.85 ± 0.92
CNC(=O)c1cc(COc2nnc(Nc3ccc(Cl)cc3)c3ccoc23)ccn1 [Telatinib]	-1.65 ± 1.2
Cn1cnc2c(F)c(Nc3ccc(Br)cc3Cl)c(C(=O)NOCCO)cc21 [Selumetinib (AZD6244)]	-0.403 ± 0.49
C=CC(=O)Nc1cccc(Sc2nc(Nc3ccc(N4CCN(C)CC4)cc3)ncc2Cl)c1	0.081 ± 0.26
Cn1c(Nc2ccc(C(F)(F)F)cc2)nc2cc(Oc3ccnc(-c4ncc(C(F)(F)F)[nH]4)c3)ccc21	0.193 ± 0.26
CCc1cc(Nc2nccc(-c3c(-c4ccc(OC)c(C(=O)Nc5c(F)cccc5F)c4)nc4ccccn34)n2)c(OC)cc1N1CCC(N2CCN(S(C)(=O)=O)CC2)CC1	0.744 ± 0.54
CC(C)(C)c1cc(/C=C(\C#N)C(N)=S)cc(C(C)(C)C)c1O [Tyrphostin AG 879]	0.585 ± 0.3
O=C(NC[C@H](O)CO)c1ccncc1Nc1ccc(I)cc1F	-0.968 ± 0.82
Cc1cc(Nc2cc(N3CCN(C)CC3)nc(Sc3ccc(NC(=O)C4CC4)cc3)n2)n[nH]1 [Tozasertib (VX-680, MK-0457)]	0.324 ± 0.42
Cc1nc(NC(=O)N2CCC[C@H]2C(N)=O)sc1-c1ccnc(C(C)(C)C(F)(F)F)c1 [Alpelisib (BYL719)]	0.524 ± 0.28
CC1=C(C(=O)Nc2cc3cn[nH]c3cc2F)C(c2ccc(C(F)(F)F)cc2)CC(=O)N1 (centres undefined)	1.02 ± 0.74
COc1ccc(-c2cc3c(C)nc(N)nc3n([C@H]3CC[C@H](OCCO)CC3)c2=O)cn1	-0.872 ± 0.053
Nc1cc(C(F)(F)F)c(-c2cc(N3CCOCC3)nc(N3CCOCC3)n2)cn1 [Buparlisib (BKM120, NVP-BKM120)]	-0.0175 ± 0.38

SMILES	cell viability z-score within plate
CNc1nc(-c2ccc3c(N)n[nH]c3c2)cc(N2C[C@@H](C(=O)NC3CCCCC3)CC[C@H]2C)n1	0.0251 ± 0.54
C[S+]([O-])c1ccc(-c2nc(-c3ccc(F)cc3)c(-c3ccncc3)[nH]2)cc1 (centres undefined)	-1.58 ± 1.1
CNC(=O)c1ccc(C)c(-n2c(C)cc(OCc3ccc(F)cc3F)c(Br)c2=O)c1	0.325 ± 0.62
CN(C)CCOc1ccc(-c2nc(-c3ccncc3)c(-c3ccc4c(c3)CC/C4=N\O)[nH]2)cc1	0.259 ± 0.2
O=C(c1ccc(/C=C/c2n[nH]c3ccccc23)cc1)N1CCNCC1	0.449 ± 0.26
Cc1ccc(C(=O)Nc2ccc(CN3CCN(C)CC3)c(C(F)(F)F)c2)cc1C#Cc1cnc2cccnn12	-1.09 ± 0.7
CC(C)(C)c1nc(-c2cccc(NS(=O)(=O)c3c(F)cccc3F)c2F)c(-c2ccnc(N)n2)s1	0.0787 ± 0.036
Cc1cc(O)c2c(c1)C(=O)c1cccc(O)c1C2=O [Chrysophanic Acid]	0.539 ± 0.3
COc1cc(F)c(F)c(Nc2ccc(I)cc2F)c1NS(=O)(=O)C1(C[C@H](O)CO)CC1 [Refametinib (RDEA119, Bay 86-9766)]	-1.34 ± 1.7
CSc1cccc(Nc2ncc3cc(-c4c(Cl)cccc4Cl)c(=O)n(C)c3n2)c1	0.169 ± 0.22
O=C1NC(=O)C(=Cc2ccc(-c3ccc(F)cc3)o2)S1 (stereo in doubt)	0.244 ± 0.32
Cn1cc(-c2ccc3nnc(C(F)(F)c4ccc5ncccc5c4)n3n2)cn1	-0.299 ± 0.51
O=c1sn(-c2cccc3ccccc23)c(=O)n1Cc1ccccc1 [Tideglusib]	-2.63 ± 1.1
Cc1c(CN2CCN(C(=O)[C@H](C)O)CC2)sc2c(N3CCOCC3)nc(-c3cnc(N)nc3)nc12 [Apitolisib (GDC-0980, RG7422)]	0.169 ± 0.42
C=CC(=O)Nc1ccc2ncnc(Nc3ccc(OCc4cccc(F)c4)c(Cl)c3)c2c1	0.819 ± 0.26
CC(=O)Nc1nc(C)c(-c2ccc(Cl)c(S(=O)(=O)NCCO)c2)s1	-0.0789 ± 0.1
N#Cc1ccc2[nH]c(O)c(-c3ccc(CN4CCOCC4)cn3)c2c1	0.226 ± 0.62
CO[C@H]1C[C@@H]2CC[C@@H](C)[C@@](O)(O2)C(=O)C(=O)N2CCCC[C@H]2C(=O)O[C@H]([C@H](C)C[C@@H]2CC[C@@H](O)[C@H](OC)C2)CC(=O)[C@H](C)/C=C(\C)[C@@H](O)[C@@H](OC)C(=O)[C@H](C)C[C@H](C)/C=C/C=C/C=C/1C [Rapamycin (Sirolimus)]	0.422 ± 0.17
CC(C)(C)c1ccc(S(=O)(=O)/C=C/C#N)cc1	-0.975 ± 1.1

From the supplement of paper PMC9925115
